An excerpt weighted towards active compounds, which were near 21% of everything screened.
D3 antag – qHTS of D3 Dopamine Receptor Antagonist: qHTS | 360,000 compounds, 2.5% hits | max response, negative = inhibition, % | D3R cells, DiscoveRx beta-arrestin luminescence, antagonist mode; active compounds read low; in the data active = max response below about -50%; inconclusive = no clear call, values can overlap the other calls
Target sequence (P35462 whole entry, looked up): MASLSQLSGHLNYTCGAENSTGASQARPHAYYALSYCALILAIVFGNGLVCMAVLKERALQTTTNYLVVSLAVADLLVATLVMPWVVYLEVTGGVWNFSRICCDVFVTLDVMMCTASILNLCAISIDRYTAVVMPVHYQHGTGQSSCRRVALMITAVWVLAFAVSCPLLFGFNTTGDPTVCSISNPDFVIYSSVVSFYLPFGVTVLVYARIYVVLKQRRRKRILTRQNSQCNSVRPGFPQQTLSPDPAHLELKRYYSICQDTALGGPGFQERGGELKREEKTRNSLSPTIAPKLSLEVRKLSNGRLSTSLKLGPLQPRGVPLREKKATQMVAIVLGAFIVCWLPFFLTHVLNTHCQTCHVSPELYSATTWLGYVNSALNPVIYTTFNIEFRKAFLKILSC
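Cells expressing the human receptor were seeded at 1500 cells/well, incubated overnight at 37 degrees C in 5% CO2, then exposed to library compounds with dopamine controls for 90 minutes at 37 degrees C before luminescent detection.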
DRD3 agonist – qHTS of D3 Dopamine Receptor Agonist: qHTS. D3R DiscoveRx beta-arrestin cells, luminescence, 90 min. D(3) dopamine receptor (Homo sapiens), P35462. AID 652048, 2013. 410,000 compounds, 0.58% hits. max activation, %; in the data active = max activation above about 30%
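Agonist-mode cell screen: cells plated at 1500/well and incubated overnight at 37 °C, then exposed to library compounds for 90 min at 37 °C. Detection reagent was added for 30–60 min at room temperature, and luminescence was read.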
IL1B secr inh – qHTS for Inhibitors of Inflammasome Signaling: IL-1-beta AlphaLISA Primary Screen. activity change, % at 57.5 µM. 360,000 compounds, 4.7% hits. AID 743279, 2014. THP-1 LPS/ATP IL-1B secretion, AlphaLISA, 16 h; active compounds read low; in the data active = activity change below about -50%; inconclusive = mostly about -30% to -49%
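THP-1 cells pretreated 1 hr with compounds (up to 57.5 uM final), then stimulated with LPS (250 ng/mL final) plus ATP (1.25 mM final); secreted IL-1B measured by AlphaLISA after 16 hr, decreased signal indicating inhibition.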
TDP1 cell CPT – qHTS for Inhibitors of human tyrosyl-DNA phosphodiesterase 1 (TDP1): qHTS in cells in presence of CPT; chicken DT40 Tdp1-/-;hTDP1 cells + 20 nM CPT, ATP luminescence, 48 h; Potency, µM (top dose mostly 46.2 µM), hits mostly inhibitors; 420,000 compounds, 12% hits; note: nearly all actives have a fitted effect of over 55% in size
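Cell growth measured by CellTiter-Glo luminescence after a minimum 48 h, 37 C compound exposure with 20 nM CPT in Tdp1-knockout DT40 cells stably expressing hTDP1, seeded 400/well; qHTS titration format.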
TDP1 cell noCPT – qHTS for Inhibitors of human tyrosyl-DNA phosphodiesterase 1 (TDP1): qHTS in cells in absence of CPT; DT40 Tdp1-/- hTDP1 cells, no CPT, ATP luminescence, 48 h; Potency, µM (titrated, usually from 46.2 µM), most hits filed as inhibitors; 420,000 compounds, 15% hits; note: nearly all actives have a fitted effect of over 55% in size
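Chicken DT40 Tdp1-/- cells stably complemented with human TDP1 were seeded at 400 cells/well with DMSO in place of 20 nM camptothecin. After compound pinning, cells grew at least 48 hr at 37 °C; viability read by CellTiter-Glo luminescence.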
ClpP mod – qHTS Assay for Activators of ClpP. purified B. subtilis ClpP, FRET peptide cleavage, 20 min. Potency, µM (highest dose often 57.5 µM). ATP-dependent Clp protease proteolytic subunit (Bacillus subtilis (strain 168)), P80244. 340,000 compounds, 1.9% hits; active = well fitted falling curve with a large enough effect; inconclusive = small, poorly fitted or top-dose-only effect; inactive = no such curve, though single readings can be large or run the other way; note: the source files actives as falling curves though it sought activators and does not explain the sign; nearly all actives have a fitted effect of over 65% in size
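FRET quenching reversal measured ClpP activation: 10 microg/mL B. subtilis ClpP at pH 8 with the FRET-FV decapeptide, read at 430 nm after 320 nm excitation. The 20-min minus 0-min signal was scaled between DMSO/no-enzyme wells and ADEP (5.8 microM final).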
Numbers stand for hits; . = inactive; ? = inconclusive; / = no result shown. Unless noted, calls come from the whole dose curve; as a rule, active = well fitted inhibition curve with a large enough effect; inconclusive = small, poorly fitted or top-dose-only effect; inactive = flat fitted curve, though single readings scatter.

SMILES	D3 antag	DRD3 agonist	IL1B secr inh	TDP1 cell CPT	TDP1 cell noCPT	ClpP mod
Cc1ccc(NC(=O)C2CCN(C(=O)c3cnn(-c4ccccc4)c3-n3cccc3)CC2)cc1C	/	.	/	18.4µM	?	.
COc1ccc(S(=O)(=O)N2CCCCCC2)cc1NC(=O)CN(C)Cc1ccc2c(c1)OCO2	-68	.	.	?	21µM	.
COc1ccc(C(C(=O)NC(C)(C)C)n2c(=O)c(-c3cc4ccccc4[nH]3)nc3ccccc32)cc1 (configuration not stated)	.	.	.	?	?	.
N#Cc1ccccc1OCCCN1CCC(Cc2ccccc2)CC1	-109	.	?	?	16µM	.
Cc1ccc(S(=O)(=O)N2CCN(CCOc3cccc(C)c3)CC2)cc1	-55	.	.	.	7.3µM	.
COc1ccccc1OCCNC(=O)c1cccc(S(=O)(=O)N2CCN(Cc3ccccc3)CC2)c1	.	.	.	18µM	?	.
Cc1ccc(-n2c(=O)[nH]c3c(C(N)=O)nc(C(C)C)nc32)cc1	.	.	.	.	?	/
CC(=O)Nc1ncc(Cc2cccc(Cl)c2)s1	.	.	.	.	.	/
COc1ccccc1NC(=O)Nc1nn(C)c2cccc(OC)c12	.	.	.	.	.	/
Cc1cc([N+](=O)[O-])nn1CCCC(=O)Nc1cc(Oc2ccc(F)cc2)cc([N+](=O)[O-])c1	.	.	?	?	?	.
COc1ccccc1CNS(=O)(=O)c1ccc(-c2cc(C(F)(F)F)on2)s1	/	.	/	23µM	21µM	.
C#CCN(C[C@@H]1[C@@H](OC(=O)NCc2ccccc2F)[C@@H](OC(=O)NCc2ccccc2F)CN(C(=O)OC(C)C)N1C(=O)OC(C)C)S(=O)(=O)c1ccc(C)cc1	.	.	.	7.3µM	7.3µM	.
S=C(NCc1cccnc1)Nc1ccc(Oc2ccc(Cl)cc2)cc1	.	.	.	?	?	.
CCCN(CCC)S(=O)(=O)c1ccc(C(=O)OCCN2C(=O)c3cccc4c(N5CCOCC5)ccc(c34)C2=O)cc1	.	.	.	?	?	22µM
CC(C)NC(=O)N1CCC2(CC1)CCN(S(=O)(=O)c1ccccc1)CC2	/	/	/	.	.	/
O=C(CCN1C(=O)S/C(=C\c2ccccc2)C1=O)N1CCCCC1	.	.	.	?	?	/
CN1C(=O)C2(OCCCO2)c2ccccc21	.	.	.	.	.	.
N#C/C(=C/c1ccc(N2CCOCC2)o1)c1nc2ccccc2[nH]1	.	.	.	?	?	.
Cc1ccccc1Cc1c(C)nc2nc(SCC(=O)NCCCN3CCCC3)nn2c1C	.	.	.	.	.	/
CCN(CC)S(=O)(=O)c1ccc(/C=C/C(=O)Nc2ccc(N3CCOCC3)cc2)cc1	.	.	.	?	20.6µM	.
CC(=O)Nc1cccc(NC(=O)/C=C/c2ccc(S(=O)(=O)N3CCOCC3)cc2)c1	.	.	?	?	.	.
CCc1nc(Nc2ccccc2O)c2oc3ccccc3c2n1	.	.	.	.	.	/
CCc1c(C)nc2ncnn2c1Nc1ccc(C)c(C)c1	.	.	.	23µM	?	.
